Test results as given in PMC4336329 (PLoS ONE, 2015).
Hit rate of the full screen: of about 310,000 compounds, about 14,000 (4.5%) showed an effect of 50% or more. Effects have a minus sign here. This is one part of a sample in which strong results are shown more often than they occur.

The compounds below were run against human ether-à-go-go-related gene (hERG) potassium channel (human, UniProt Q12809) (assay: primary screen, population patch clamp on CHO cells stably expressing hERG; higher = less effect of the substance).
Sequence of human ether-à-go-go-related gene (hERG) potassium channel (Q12809 whole entry, looked up): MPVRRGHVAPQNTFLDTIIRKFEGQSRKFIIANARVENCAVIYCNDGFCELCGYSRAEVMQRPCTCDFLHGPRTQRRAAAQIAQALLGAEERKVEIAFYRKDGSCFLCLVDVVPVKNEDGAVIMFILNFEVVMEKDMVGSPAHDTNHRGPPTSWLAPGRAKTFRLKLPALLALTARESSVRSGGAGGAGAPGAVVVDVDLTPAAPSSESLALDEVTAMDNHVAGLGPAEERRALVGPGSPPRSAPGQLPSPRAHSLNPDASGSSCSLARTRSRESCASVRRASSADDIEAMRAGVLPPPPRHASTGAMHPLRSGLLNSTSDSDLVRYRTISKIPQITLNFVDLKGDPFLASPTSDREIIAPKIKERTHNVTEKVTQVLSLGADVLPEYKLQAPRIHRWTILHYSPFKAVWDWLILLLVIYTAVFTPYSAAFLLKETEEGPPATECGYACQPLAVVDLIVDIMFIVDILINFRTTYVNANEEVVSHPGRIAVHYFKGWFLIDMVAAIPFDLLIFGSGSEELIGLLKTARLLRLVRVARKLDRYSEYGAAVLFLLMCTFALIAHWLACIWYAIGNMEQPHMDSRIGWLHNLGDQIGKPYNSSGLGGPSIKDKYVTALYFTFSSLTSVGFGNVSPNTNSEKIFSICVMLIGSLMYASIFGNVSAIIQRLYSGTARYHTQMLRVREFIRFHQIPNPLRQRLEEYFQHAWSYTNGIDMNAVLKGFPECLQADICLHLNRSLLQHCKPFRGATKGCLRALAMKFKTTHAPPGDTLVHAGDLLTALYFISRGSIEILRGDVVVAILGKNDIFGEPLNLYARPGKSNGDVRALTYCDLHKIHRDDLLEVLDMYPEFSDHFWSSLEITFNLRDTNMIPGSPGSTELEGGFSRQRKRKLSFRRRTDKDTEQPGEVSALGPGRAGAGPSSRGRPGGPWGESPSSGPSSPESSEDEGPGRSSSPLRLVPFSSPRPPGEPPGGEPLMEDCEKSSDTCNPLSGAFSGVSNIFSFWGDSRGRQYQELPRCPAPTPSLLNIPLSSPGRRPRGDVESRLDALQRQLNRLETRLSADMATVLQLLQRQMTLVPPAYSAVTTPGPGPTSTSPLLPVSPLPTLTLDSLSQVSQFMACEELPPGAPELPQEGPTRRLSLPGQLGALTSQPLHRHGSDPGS
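Further: peak tail current of the secondary pulse compared with the same well before compound.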

Structure (SMILES)	hERG current change (%, negative = inhibition) at 10uM [%]
O=C(Nc1ccc(Cl)cc1)c1ccc(-n2cccn2)c([N+](=O)[O-])c1	4.78
Cc1nc2oc3ccc(Cl)cc3c(=O)c2cc1C(=O)O	19
CCOC(=O)N1CCN(c2ccc(C(=O)CC)cc2F)CC1	-9.37
Cn1ccnc1C(=O)c1cc(=O)c2ccccc2o1	8.14
Cc1csc(NC(=O)c2ccccc2C(=O)O)n1	-0.365
Cc1ccc([N+](=O)[O-])c(OCCCN2CCC(Cc3ccccc3)CC2)c1.O=C(O)C(=O)O	-89.6
COC(=O)C1=C(C)Nc2ncnn2C1c1ccco1 (centres unmarked)	6.44
COc1cccc(N2CCN(C(=O)c3cc4c(=O)n(Cc5ccccc5)ccc4nc3C)CC2)c1	-49.8
COc1ccccc1C(=O)N/C(=C\c1ccc(Br)cc1)C(=O)NCCCO	-34.3
Cc1c(CN2CCC(CO)(CCOc3ccccc3)CC2)[nH]c2c(Cl)cccc12	-60.5
CCOC(=O)c1ccc(NC(=O)N2CCN(c3ccccc3OC)CC2)cc1	11.4
N#CC1(NC(=O)COC(=O)c2ccc(-c3ccc(O)cc3)cc2)CCCCC1	7.22
CCN(Cc1ccccc1)S(=O)(=O)c1cc(C(=O)NCCCN(C)C)ccc1OC	-50.3
CCOC(=O)C1CCN(C(=O)c2ccc3c(c2)OCO3)CC1	-5.29
Cc1cccc(-n2nc(C(=O)c3ccco3)cc(-c3nc4ccccc4[nH]3)c2=N)c1	-65.7
CC1(C)SC(=S)N(NC(=O)Nc2ccccc2)C1N(O)C(=O)Nc1ccccc1 (centres unmarked)	12.7
O=C(CCN1C(=O)[C@@H]2Cc3ccccc3CN2C1=O)N[C@@H](Cc1ccccc1)C(=O)O	8.75
CCCOc1cccc(C(=O)NC(=S)Nc2ccc(N3CCN(C)CC3)cc2)c1	1.67
CCC(C(=O)NCCC1=CCCCC1)n1nc(C)c2c(C)n(-c3ccccc3)nc2c1=O (centres unmarked)	-48.6
Cc1ccc(S(=O)(=O)CCC(=O)N(Cc2nnc(-c3ccc(Cl)cc3)o2)C2CC2)cc1	-12.7
COc1ccccc1/C=C1\SC(=O)N(CC(=O)NCCCn2ccnc2)C1=O	-3.76
OCCNc1nc2nonc2nc1NCCO	11

Structure (SMILES)	hERG current change (%, negative = inhibition) at 10uM [%]
CCOC(=O)C(CC(=O)O)NCc1ccco1 (centres unmarked)	17.4
COc1ccc(C2C=C(c3ccc(Cl)cc3)Nc3nc(NC(C)=O)nn32)cc1 (centres unmarked)	-39.7
O=C(CN1C(=O)c2cccc3cccc1c23)NCc1cccnc1	2.05
Cl.OC(CN1CCOCC1)CN(c1ccccc1)c1ccccc1 (centres unmarked)	-28.5
Cc1cc(NC(=O)C23CC4CC(C2)CC(n2cnc([N+](=O)[O-])n2)(C4)C3)no1	-32.4
Cn1cc(CNCc2ccccc2OCC(O)CN2CCc3ccccc3C2)cn1 (centres unmarked)	-0.11
O=[N+]([O-])c1ccccc1NCc1ccccc1Cl	-4.13
COc1ccc2c(c1)CCc1c(C(=O)NCCCn3ccnc3)noc1-2	-50.2
Cc1ccc(C(=O)N/C(=C\c2ccc(F)cc2)C(=O)NCCCn2ccnc2)cc1	-77.5
COc1ccc(NC(=O)/C(=C\c2ccc(OS(=O)(=O)c3ccc(C)cc3)cc2)NC(=O)c2ccccc2)cc1	17.1
Cc1cc(C)n(-c2ccc(C(=O)N3CCN(S(=O)(=O)c4ccc(Cl)cc4)CC3)cc2)n1	-25.8
Cc1ccc(CNC(=O)c2cccnc2Cl)cc1	9.97
Cn1c(CC(=O)NNC(=O)c2ccc(F)cc2F)nc2ccccc21	-7.56
Cc1ccc(S(=O)(=O)N(C)C)cc1NC(=S)NC(C)CCC(C)C (centres unmarked)	-14
CN1CCC(=O)N([C@H](CSc2ccccc2)Cc2ccccc2)CC1	-45.8
COc1ccc(NC(=O)Nc2ncn(Cc3cccc(C(F)(F)F)c3)n2)cc1OC	-32.5
Cc1cccn2c(=O)nc(SCC(=O)N3CCN(c4ccccc4)CC3)nc12	-67.6
O=C1NC(c2ccccc2)=NC1(NS(=O)(=O)c1ccccc1)C(F)(F)F (centres unmarked)	-3.5
CCC(C)NC(=O)CSC1=Nc2ccccc2C2=NC(CC(=O)NCc3ccccc3)C(=O)N12 (centres unmarked)	-0.668
CCc1noc(C)c1C(=O)Nc1nc(-c2cccs2)cs1	-57
CCN(Cc1ccccc1)Cc1c(C)[nH]c2c(C)c(C)ccc2c1=O	-40.6
CCn1c(SCC(N)=O)nnc1-c1ccco1	3.15

Structure (SMILES)	hERG current change (%, negative = inhibition) at 10uM [%]
COc1ccc(C(=O)NC2CCCCC2)cc1OC1CCN(C(C)C)CC1	-69.7
N#Cc1cc(NC2CCCC2)c([N+](=O)[O-])cc1C#N	-5.68
C/C=C(\C)C(=O)NCCN1C2=NC[C@H](C(C)C)N2C[C@H]1Cc1ccc(O)cc1	23.1
O=[N+]([O-])c1ccc(Nc2ccccn2)c([N+](=O)[O-])c1	-4.46
S=c1[nH]nc(-c2ccccc2)n1/N=C/c1ccc(-c2ccccc2Cl)o1	25.4
CC(NC(=O)c1ccc(S(=O)(=O)N(C)C)cc1)c1ccc(-n2ccnc2)cc1 (centres unmarked)	-74
CCc1cc2c(=O)[nH]cnc2s1	-3.48
CCOc1ccc(NC(=S)Nc2ccc(OCc3ccccc3)cc2)cc1	4.64
CCC(=O)Nc1ccccc1C(=O)OCC(=O)c1ccccc1	-28.1
Cc1ccc2c(=O)cc(C(=O)NCCc3ccc(S(N)(=O)=O)cc3)oc2c1	9.13
Clc1ccc(-c2nnc3c4ccccc4nc(N4CCOCC4)n23)cc1Cl	-64.7
CS(=O)(=O)N(CC(=O)NCCSCc1c(F)cccc1Cl)c1cccc([N+](=O)[O-])c1	-15.9
COc1ccc(NC(=O)c2cc(S(=O)(=O)N(C)C)ccc2N2CCCC2)cc1Cl	12.7
Nc1nccc(-c2ccc(-n3cnc4ccccc43)cc2)n1	-25.3
COc1ccc(N2CCN(CCC3Oc4cc([N+](=O)[O-])ccc4NC3=O)CC2)cc1 (centres unmarked)	-19.1
Cc1ccc(N(C(=O)c2cccs2)C2C=CS(=O)(=O)C2)cc1 (centres unmarked)	-24.4
CCCn1c(C)cc(/C=C(\C#N)C(=O)O)c1C	10.4
COc1cc(CSc2nnnn2-c2ccc(C)cc2)cc(OC)c1OC	8.81
O=C(NCCCN1CCOCC1)c1cc(S(=O)(=O)N2CCN(c3ccccc3)CC2)ccc1Cl	-76.6
CN(C)C(=O)c1cc2cc(Br)ccc2s1	-3.77
CC1CCCN(C/C=C/c2ccccc2[N+](=O)[O-])C1 (centres unmarked)	-23.1
COc1ccc(OCC(=O)N2CCN(S(=O)(=O)c3ccc(Cl)s3)CC2)cc1	-0.573

Structure (SMILES)	hERG current change (%, negative = inhibition) at 10uM [%]
CCOC(=O)C1CCC2(CC1)C(C#N)=C(N)Oc1n[nH]c(C)c12 (centres unmarked)	-14.2
COc1ccc(C(=O)NC2CC2)cc1OC1CCN(Cc2ccc(F)cc2)CC1	-81.8
C=CCc1ccc(OCCCCNC(C)CC)c(OC)c1.O=C(O)C(=O)O (centres unmarked)	-39.3
CCCc1cc(=O)[nH]c(SC/C=C/c2ccccc2)n1	9.33
COc1cccc(CNn2cnnc2)c1OCc1ccccc1F	6.85
COc1ccccc1C(=O)Oc1cc(N)n(S(=O)(=O)c2ccc(C)cc2)n1	-7.77
CCCCNC(=S)N(C)/N=C/c1ccc2c(c1)OCO2	-50.1
O=C(COC(=O)C1CCC1)Nc1ccccc1Sc1ccccc1	7.34
O=C(C1CCCC1)N1CCCC(Nc2ccc(F)cc2)C1 (centres unmarked)	-37.2
c1ccc(Oc2ccc(-c3ccnc4ncnn34)cc2)cc1	10.7
Cn1nnnc1SCC(=O)N1CCOCC1	16.2
COc1ccc(CCCNC(=O)C2CCC(=O)N(CCc3cccc(F)c3)C2)cc1 (centres unmarked)	-53.1
CC(C)OCCCNC(=O)c1ccc(Br)cc1	-8.3
Cc1ccc(S(=O)(=O)CC(=O)Nc2cccc(C)n2)cc1	6.48
O=C(NCC1(N2CCCCC2)CCCCC1)c1cccc(S(=O)(=O)Nc2ccc(F)cc2)c1	-64
Cc1cc(Cl)c(OCCCn2cncn2)c(Br)c1	-14.1
COc1cc(/C=N/NC(=O)CCN2CCCCC2)ccc1O	-12
CSc1ccccc1OCc1cc(C(=O)N2CCN(C3CCCC3)C(=O)C2)no1	-34.8
N#Cc1ccc(C23CC4(C2)[C@H](CN(Cc2ccc(C(F)(F)F)cc2)[C@@H]4c2ccccc2)C3c2ccccc2)cc1 (some centres unmarked)	13.5
COc1ccc(-n2nc(C(=O)N3CCN(Cc4ccc5c(c4)OCO5)CC3)c3ccccc3c2=O)cc1	-4.87
